PubChem BioAssay (NCATS)
Inconclusive results are not listed. A number with no mark means an inactive call. Calls of active or inactive are those of the source. Calls come from the whole dose curve; as a rule, active = well fitted cell-killing curve with a large enough effect; inconclusive = small, poorly fitted or top-dose-only effect; inactive = flat fitted curve, though single readings scatter.

Assay: Cell Viability - LYMP2-008 (AID 980); note: nearly all actives have a fitted effect of over 60% in size
Conditions: LYMP2-008 lymphoblastoid cell viability, qHTS; series mostly up to 92.2 µM; activity change, negative = cytotoxicity: at the top concentration
Summary of the method: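 Cytotoxicity determined from ATP-dependent luciferase luminescence (CellTiter-Glo) following 24 h compound exposure of human lymphoblastoid LYMP2-008 cells at 37 C. Concentration-response data fitted to the Hill equation to give AC50.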
% is set by controls: 0 for no effect and ±100 for the full control effect; potency is the fitted concentration of half-maximal effect.

SMILES | activity change, negative = cytotoxicity | Potency
CCOCCOC(C)=O | 1.73% | 
COc1ccc(C(c2ccc(OC)cc2)C(Cl)(Cl)Cl)cc1 |  | inactive
O=C(O)C(Cl)Cl | -8.22% | 
O=C(O)COc1ccccc1 | -1.53% | 
O=[N+]([O-])c1c2ccccc2cc2ccccc12 | -2.32% | 
CC(C)(O)C(=O)Nc1ccc([N+](=O)[O-])c(C(F)(F)F)c1 | -11.3% | 
CN(C)NC(=O)CCC(=O)O | -10.3% | 
CCCCCCCCc1ccc(O)cc1 | -6.5% | 
O=[N+]([O-])c1cc([N+](=O)[O-])c2ccccc2c1 | -12.3% | 
CN(C)[C@@H]1C(=O)C(C(N)=O)=C(O)[C@@]2(O)C(=O)C3=C(O)c4c(O)cccc4[C@@](C)(O)[C@H]3[C@H](O)[C@@H]12 | -2.72% | 
CC(=O)[O][Hg][c]1ccccc1 |  | 1260 nM (active)
O=S(=O)(c1ccc(Cl)cc1)c1ccc(Cl)cc1 |  | inactive
CCCCOC(=O)c1ccccc1C(=O)OCc1ccccc1 | -1.35% | 
O=[N+]([O-])c1c(Cl)c(Cl)cc(Cl)c1Cl | 3.42% | 
COC(C)(C)CCCC(C)C/C=C/C(C)=C/C(=O)OC(C)C (stereo unspecified) | -10.4% | 
Nc1ccc(Sc2ccc(N)cc2)cc1 | -13.1% | 
Nc1ccc(Cl)cc1N | -14.9% | 
C=CC(=O)NCNC(=O)C=C | -7.53% | 
Cc1cc(O)ccc1Cl | -14.7% | 
C1CCC(NC2CCCCC2)CC1 |  | inactive
CCCCC(CC)COC(=O)c1ccccc1C(=O)OCC(CC)CCCC (stereo unspecified) | -7.91% | 
Nc1ccc([N+](=O)[O-])cc1 | -12.7% | 
c1cc2ccc3cccc4ccc(c1)c2c34 | 6.32% | 
OCCCBr | 13.9% | 
Nc1ccc(Cl)cc1 | -9.73% | 
CCOP(=O)(NC(C)C)Oc1ccc(SC)c(C)c1 (stereo unspecified) | -5.51% | 
